PubChem BioAssay AID1159580 (chemical genetic matrix, 2015)
Hit rate of the full screen: of about 5,500 compounds, about 2,000 (36%) were called active. Roughly 18% stayed inconclusive and do not appear here. Rule as the data show it: active = normalized growth mostly below about 0.91 (no sharp cut-off); inconclusive = no clear call, values can overlap the other calls; inactive = mostly above about 0.92. Some of the results follow.

Test: chemical genetic growth profiling, strain panel (AID 1159580);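 also: tested at 20 µM; growth read once vehicle control cultures reached saturation at 30 °C; 1 = growth at the plate median or of vehicle wells; lower values mean less growth of the strain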
Conditions: S. cerevisiae deletion strains, growth OD
[1] = locus YCL061C, strain MRC1, hits give low values
[2] = locus YHR030C, strain SLT2, hits give low values
[3] = locus YAL021C, strain ccr4, hits give low values
[4] = locus YAL026C, strain drs2, hits give low values
[5] = locus YAL030W, strain snc1, hits give low values
[6] = locus YBL061C, strain skt5, hits give low values
[7] = locus YBR009C, strain hhf1, hits give low values
[8] = locus YBR023C, strain chs3, hits give low values
[9] = locus YBR171W, strain sec66, hits give low values
[10] = locus YBR231C, strain swc5, hits give low values
[11] = locus YBR279W, strain paf1, hits give low values
[12] = locus YCL011C, strain gbp2, hits give low values
[13] = locus YCL016C, strain dcc1, hits give low values
[14] = locus YCL069W, strain vba3, hits give low values
[15] = locus YCR088W, strain abp1, hits give low values
[16] = locus YDL005C, strain med2, hits give low values
[17] = locus YDL040C, strain nat1, hits give low values
[18] = locus YDR001C, strain nth1, hits give low values
[19] = locus YDR069C, strain doa4, hits give low values
[20] = locus YDR137W, strain rgp1, hits give low values
[21] = locus YDR159W, strain sac3, hits give low values
[22] = locus YDR297W, strain sur2, hits give low values
[23] = locus YDR334W, strain swr1, hits give low values
[24] = locus YDR335W, strain msn5, hits give low values
[25] = locus YDR392W, strain spt3, hits give low values
[26] = locus YEL003W, strain gim4, hits give low values
[27] = locus YEL037C, strain rad23, hits give low values
[28] = locus YEL061C, strain CIN8 (second series), hits give low values
[29] = locus YER015W, strain faa2, hits give low values
[30] = locus YER016W, strain bim1, hits give low values
[31] = locus YER111C, strain swi4, hits give low values
[32] = locus YER155C, strain BEM2 (second series), hits give low values
[33] = locus YFR010W, strain ubp6, hits give low values
[34] = locus YGL167C, strain pmr1, hits give low values
[35] = locus YGL173C, strain kem1, hits give low values
[36] = locus YGL227W, strain vid30, hits give low values
[37] = locus YGL240W, strain doc1, hits give low values
[38] = locus YGL253W, strain hxk2, hits give low values
[39] = locus YHR013C, strain ard1, hits give low values
[40] = locus YHR027C, strain rpn1, hits give low values
[41] = locus YHR079C, strain IRE1, hits give low values
[42] = locus YHR142W, strain chs7, hits give low values
[43] = locus YJL092W, strain hpr5, hits give low values
[44] = locus YJL095W, strain BCK1 (second series), hits give low values
[45] = locus YJL095W, strain BCK1, hits give low values
[46] = locus YJL115W, strain asf1, hits give low values
[47] = locus YJL129C, strain trk1, hits give low values
[48] = locus YJL154C, strain vps35, hits give low values
[49] = locus YJL164C, strain tpk1, hits give low values
[50] = locus YJL166W, strain qcr8, hits give low values
[51] = locus YJL187C, strain SWE1, hits give low values
[52] = locus YJR066W, strain TOR1, hits give low values
[53] = locus YKL160W, strain elf1, hits give low values
[54] = locus YKR026C, strain gcn3, hits give low values
[55] = locus YKR091W, strain srl3, hits give low values
[56] = locus YLL001W, strain dnm1, hits give low values
[57] = locus YLL026W, hits give low values
[58] = locus YLL041C, strain sdh2, hits give low values
[59] = locus YLR027C, strain aat2, hits give low values
[60] = locus YLR113W, strain HOG1, hits give low values
[61] = locus YLR221C, strain rsa3, hits give low values
[62] = locus YLR258W, strain gsy2, hits give low values
[63] = locus YLR262C, strain YPT6 (second series), hits give low values
[64] = locus YLR320W, strain mms22, hits give low values
[65] = locus YLR342W, strain FKS1, hits give low values
[66] = locus YLR357W, strain rsc2, hits give low values
[67] = locus YLR370C, strain arc18, hits give low values
[68] = locus YLR384C, strain iki3, hits give low values
[69] = locus YML120C, strain ndi1, hits give low values
[70] = locus YMR058W, strain fet3, hits give low values
[71] = locus YMR125W, strain sto1, hits give low values
[72] = locus YMR129W, hits give low values
[73] = locus YMR205C, strain PFK2, hits give low values
[74] = locus YMR231W, strain pep5, hits give low values
[75] = locus YNL071W, strain lat1, hits give low values
[76] = locus YNL183C, strain NPR1, hits give low values
[77] = locus YNL209W, strain ssb2, hits give low values
[78] = locus YNL248C, strain rpa49, hits give low values
[79] = locus YNL322C, strain KRE1 (second series), hits give low values
[80] = locus YNR049C, strain mso1, hits give low values
[81] = locus YOR001W, strain rrp6, hits give low values
[82] = locus YOR070C, strain gyp1, hits give low values
[83] = locus YOR080W, strain dia2, hits give low values
[84] = locus YOR083W, strain WHI5, hits give low values
[85] = locus YOR106W, strain vam3, hits give low values
[86] = locus YOR231W, strain MKK1, hits give low values
[87] = locus YOR265W, strain rbl2, hits give low values
[88] = locus YOR270C, strain vph1, hits give low values
[89] = locus YOR290C, strain snf2, hits give low values
[90] = locus YPL051W, strain arl3, hits give low values
[91] = locus YPL078C, strain atp4, hits give low values
[92] = locus YPL106C, strain sse1, hits give low values
[93] = locus YPL240C, strain hsp82, hits give low values
[94] = locus YPL256C, strain CLN2, hits give low values

Measured: normalized growth

O=S(=O)(c1cc(Br)c(Br)s1)N1CCCCC1
inactive: locus YAL013W, strain DEP1, hits give low values 1.01 | locus YBR229C, strain ROT2, hits give low values 0.993 | [1] 0.967 | locus YDL101C, strain DUN1, hits give low values 0.963 | locus YDL134C, strain PPH21, hits give low values 1.02 | locus YDR150W, strain NUM1, hits give low values 1.01 | locus YEL061C, strain CIN8, hits give low values 1.01 | locus YGR078C, strain PAC10, hits give low values 1.01 | locus YGR229C, strain SMI1, hits give low values 0.984 | [2] 1.14 | locus YHR087W, strain rtc3, hits give low values 1.03 | locus YJR043C, strain POL32, hits give low values 0.964 | locus YJR075W, strain HOC1, hits give low values 1.01 | locus YKL190W, strain CNB1, hits give low values 1.02 | locus YLR039C, strain RIC1, hits give low values 0.942 | locus YLR058C, strain SHM2 (second series), hits give low values 1.01 | locus YLR085C, strain ARP6, hits give low values 1.02 | locus YLR262C, strain YPT6, hits give low values 0.991 | locus YML094W, strain GIM5, hits give low values 1 | locus YMR219W, strain ESC1, hits give low values 1 | locus YMR263W, strain SAP30, hits give low values 1 | locus YNL153C, strain GIM3, hits give low values 0.955 | locus YNL298W, strain CLA4 (second series), hits give low values 1.02 | locus YNL322C, strain KRE1, hits give low values 1.02 | locus YNR030W, strain Alg12, hits give low values 1.03 | locus YPL055C, strain LGE1, hits give low values 0.946 | locus YPL241C, strain CIN2, hits give low values 1 | locus YPR135W, strain CTF4, hits give low values 1.04

C[C@@](Cc1ccc(O)c(O)c1)(NN)C(=O)O
inactive: locus YAL040C, strain CLN3, hits give low values 1.01 | locus YCL061C, strain MRC1 (second series), hits give low values 1 | locus YDR363W, strain ESC2, hits give low values 1.02 | locus YER002W, strain NOP16, hits give low values 1.06 | locus YMR307W, strain GAS1, hits give low values 0.997 | locus YNL175C, strain NOP13, hits give low values 1.04 | locus YNL197C, strain WHI3, hits give low values 0.993 | locus YNL224C, strain SQS1, hits give low values 1.02 | locus YOR083W, strain WHI5 (second series), hits give low values 0.978

CCOC(=O)C(C)(N)Cc1ccc(O)c(O)c1 (configuration not stated)
active: [85] 0.859
inactive: [3] 0.967 | [4] 0.958 | [5] 0.965 | [6] 0.965 | [7] 0.984 | [8] 0.981 | [9] 0.967 | [10] 0.992 | [11] 0.993 | [12] 0.983 | [13] 0.971 | [1] 0.965 | [14] 0.989 | [15] 0.995 | [16] 0.986 | [17] 0.993 | [18] 0.982 | [19] 0.944 | [20] 0.956 | [21] 0.953 | locus YDR195W, strain ref2 0.985 | [22] 0.974 | [23] 0.921 | [24] 0.971 | [25] 0.964 | [26] 0.98 | [27] 0.983 | [28] 0.988 | [29] 0.952 | [30] 0.992 | [31] 0.968 | [32] 0.977 | [33] 0.976 | [34] 0.946 | [35] 0.945 | [36] 0.983 | [37] 0.958 | [38] 0.978 | [39] 0.951 | [40] 0.947 | [2] 1.08 | [41] 1.08 | [42] 0.989 | [43] 0.978 | [44] 0.973 | [45] 1.02 | [46] 0.95 | [47] 0.994 | [48] 0.986 | [49] 0.963 | [50] 0.985 | [51] 0.977 | [52] 1 | [53] 0.987 | [54] 0.971 | [55] 0.998 | [56] 0.974 | [57] 0.971 | [58] 0.962 | [59] 0.962 | [60] 1 | [61] 0.976 | [62] 0.986 | [63] 0.881 | [64] 0.988 | [65] 0.977 | [66] 0.969 | [67] 0.981 | [68] 0.958 | [69] 0.974 | [70] 0.946 | [71] 0.998 | [72] 0.997 | [73] 0.971 | [74] 0.972 | [75] 1 | [76] 0.987 | [77] 0.961 | [78] 0.984 | [79] 0.979 | [80] 0.972 | [81] 0.977 | [82] 0.978 | [83] 0.982 | [84] 0.983 | [86] 1.06 | [87] 0.969 | [88] 0.951 | [89] 0.946 | [90] 0.964 | [91] 0.984 | [92] 0.886 | [93] 0.975 | [94] 1.06

C[C@](N)(Cc1ccc(O)cc1)C(=O)O
inactive: [3] 1 | [4] 0.999 | [5] 0.998 | [6] 0.993 | [7] 0.993 | [8] 0.996 | [9] 0.998 | [10] 1 | [11] 1 | [12] 1 | [13] 0.986 | [1] 1 | [14] 0.997 | [15] 0.99 | [16] 0.989 | [17] 0.991 | [18] 0.986 | [19] 1 | [20] 0.991 | [21] 0.991 | locus YDR195W, strain ref2 0.971 | [22] 0.996 | [23] 0.997 | [24] 0.995 | [25] 0.923 | [26] 1 | [27] 0.999 | [28] 0.992 | [29] 1 | [30] 0.993 | [31] 1 | [32] 0.983 | [33] 1 | [34] 0.994 | [35] 1.01 | [36] 0.992 | [37] 1.01 | [38] 0.999 | [39] 0.954 | [40] 0.997 | [2] 1.03 | [41] 1.04 | [42] 1.01 | [43] 0.998 | [44] 0.997 | [45] 1.05 | [46] 0.99 | [47] 1.01 | [48] 1 | [49] 0.999 | [50] 1 | [51] 0.999 | [52] 1.01 | [53] 1.01 | [54] 0.98 | [55] 0.992 | [56] 1.01 | [57] 0.996 | [58] 0.997 | [59] 1 | [60] 1.01 | [61] 0.997 | [62] 0.993 | [63] 1.01 | [64] 1.01 | [65] 0.998 | [66] 0.982 | [67] 1 | [68] 0.994 | [69] 1.03 | [70] 1 | [71] 0.995 | [72] 0.986 | [73] 0.984 | [74] 0.999 | [75] 1.01 | [76] 1.02 | [77] 1.01 | [78] 1.02 | [79] 0.986 | [80] 0.989 | [81] 1 | [82] 0.988 | [83] 0.99 | [84] 1.01 | [85] 1 | [86] 1.05 | [87] 0.999 | [88] 1.01 | [89] 0.926 | [90] 1.01 | [91] 1.01 | [92] 0.993 | [93] 1.01 | [94] 1.05
